Results published in PubChem BioAssay.
Active and inactive are the calls of the source. Rule as the data show it, unless noted: active = inhibition above about 80%; inactive = the rest.

Columns and labels:
[1] = growth inhibition, single agent or in combination, cell-based, chromothripsis tumors, cisplatin or BGB combos (AID 1671449); details: LFS_MB_P medulloblastoma cells;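 also: cells exposed for 96 hours; 0% = vehicle DMSO and 100% = killing by high DMSO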
[2] = growth inhibition, single agent and combos, cell-based, chromothripsis tumors, cisplatin or BGB combos (AID 1671450); details: HDN33 neuroblastoma cells, stronger effect = higher value;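 also: cells exposed to compound for four days; 0% = vehicle DMSO and 100% = cell killing by high DMSO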
[3] = growth inhibition, single agents and combos, ICB984, cell-based, cisplatin or BGB combos, synergistic combos for chromothripsis tumors (AID 1671451; call rule not given here;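 also: cells exposed for 96 hours before readout; 0% = vehicle DMSO and 100% = killing by high DMSO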); details: ICB984 medulloblastoma cells, drug combinations, stronger effect = higher value
[4] = growth inhibition, single agents and combos, LFS_MB_1R, cell-based, cisplatin or BGB combos, synergistic combos for chromothripsis tumors (AID 1671452); details: LFS_MB_1R medulloblastoma cells, stronger effect = higher value;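 also: cells exposed for 96 hours before readout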
[5] = growth inhibition, single agents and combos, HTB85, cell-based, BGB or cisplatin IC20 combos, synergistic combos for chromothripsis tumors (AID 1671453); details: HTB85 osteosarcoma cells, drug combinations, stronger effect = higher value;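 also: cells exposed for 96 hours before readout; 0% = vehicle DMSO and 100% = high DMSO killing control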
[6] = growth inhibition, single agents and combos, CRL2098, cell-based, BGB or cisplatin IC20 combos, synergistic combos for chromothripsis tumors (AID 1671454); details: CRL2098 osteosarcoma cells, drug combinations, stronger effect = higher value;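 also: cells exposed for 96 h before readout; 0% = vehicle DMSO and 100% = killing by high DMSO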
[7] = growth inhibition, single agents and combos, HD-MB03, cell-based, BGB or cisplatin IC20 combos, synergistic combos for chromothripsis tumors (AID 1671455; in the data active = inhibition above about 83%;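 also: 0% = vehicle DMSO and 100% = high DMSO as cytotoxic control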); details: HD-MB03 medulloblastoma cells, stronger effect = higher value
[8] = growth inhibition, single agents and combos, UWB1.289, cell-based, BGB or cisplatin combos, synergistic combos for chromothripsis tumors (AID 1671456); details: UWB1.289 ovarian carcinoma cells, stronger effect = higher value;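 also: cells exposed to compound for four days; 0% = vehicle DMSO and 100% = killing by high DMSO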
[9] = growth inhibition, single agents and combos, LFS_MB_2R, cell-based, cisplatin combos, synergistic combos for chromothripsis tumors (AID 1671457); details: LFS_MB_2R medulloblastoma cells, stronger effect = higher value;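 also: cells exposed to compound for four days before readout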
[10] = growth inhibition, MDA-MB-436, cell-based, BGB or cisplatin combos, synergistic combos for chromothripsis tumors (AID 1671458; call rule not given here;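 also: cells exposed for 96 hours; 0% = vehicle DMSO and 100% = killing by high DMSO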); details: MDA-MB-436 breast carcinoma growth inhibition, drug combinations, stronger effect = higher value
[11] = UWB1.289_BRCA1 ovarian cancer growth, cell-based, BGB or cisplatin combinations (AID 1671459); details: UWB1.289 BRCA1 ovarian carcinoma, drug combinations, stronger effect = higher value
[12] = drug combination toxicity in non-malignant astrocytes – cell-based, BGB or cisplatin IC20 combos, cytotoxicity control for chromothriptic childhood tumor combination screen (AID 1671460); details: Human astrocytes, viability inhibition, drug combinations, at 0.5 µM, stronger effect = higher value;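 also: cells exposed to compounds for 96 hours before viability readout; 0% = vehicle and 100% = killing control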
[13] = BT084 cell growth, single and combined drugs, ICGC_MB145, cisplatin and BGB IC40 combos (AID 1671461); details: BT084 medulloblastoma cells, drug combinations, stronger effect = higher value;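 also: cells exposed to drugs for 96 hours; 0% = vehicle DMSO and 100% = high DMSO full killing control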
[14] = RCMB18 cell growth, single agent and combined, cisplatin and BGB IC40 combos (AID 1671462); details: RCMB18 medulloblastoma cells, stronger effect = higher value;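 also: cells exposed to compound for four days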
[15] = CRL1545 cell growth, single agent and combined, cisplatin and BGB IC20 combos (AID 1671464); details: CRL1545 osteosarcoma cells, stronger effect = higher value;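 also: cells exposed to compound for 96 hours before readout; 0% = vehicle DMSO and 100% = high DMSO killing control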
[16] = measured here: combination with BGB IC40, at 0.05 µM
[17] = measured here: with BGB IC20 combination, at 0.5 µM
[18] = measured here: with cisplatin IC20 combination, at 0.5 µM
[19] = measured here: combination with cisplatin, at 0.5 µM
[20] = measured here: combination with cisplatin, at 5 µM

For `Cc1cn(C2CC(O)C(COP(=O)(O)OP(=O)(O)OP(=O)(O)O)O2)c(=O)[nH]c1=O` (stereo not drawn), which inhibition ([1]; at 0.5 µM, stronger effect = higher value) is on record?
Its inhibition is -19.9% (inactive).

And the inhibition ([1]; measured here: combination with BGB IC20, at 0.005 µM)?
The inhibition was -8.93%.

And the inhibition ([1]; measured here: combination with BGB IC40, at 0.005 µM)?
Its inhibition is 80.9%.

And the inhibition [1, 16]?
The inhibition was 0.344%.

What about the inhibition ([1]; measured here: combination with cisplatin, at 0.5 µM, stronger effect = higher value) of the same molecule?
Its inhibition is -42.6%.

What about the inhibition ([1]; measured here: combination with cisplatin, at 5 µM, stronger effect = higher value) of the same molecule?
The inhibition was -12.4%.

And the inhibition ([2]; BGB combo, at 5 µM)?
The inhibition was -9.68%.

And the inhibition ([2]; at 0.5 µM)?
Its inhibition is 4.14% (inactive).

What about the inhibition ([2]; cisplatin combo, at 5 µM) of the same molecule?
Its inhibition is 0.577%.

What about the inhibition [2, 17] of the same molecule?
Its inhibition is -1.96%.

What about the inhibition [2, 18] of the same molecule?
The inhibition was 7.93%.

And the inhibition ([2]; single agent, at 5 µM)?
The inhibition was 1.73%.

What about the inhibition ([3]; BGB IC20 combo, at 0.005 µM) of the same molecule?
The inhibition was 10.7%.

What about the inhibition ([3]; BGB IC40 combo, at 0.005 µM) of the same molecule?
Its inhibition is 17.3%.

And the inhibition ([3]; BGB IC40 combo, at 0.05 µM)?
The inhibition was 24%.

What about the inhibition ([3]; at 0.5 µM) of the same molecule?
Its inhibition is 8.18% (inactive).

And the inhibition ([3]; cisplatin combo, at 0.05 µM)?
The inhibition was 20.3%.

What about the inhibition ([3]; cisplatin combo, at 0.5 µM) of the same molecule?
The inhibition was 3.65%.

And the inhibition ([3]; cisplatin combo, at 5 µM)?
The inhibition was -24.4%.

And the inhibition ([3]; measured here: 5 uM single agent, at 5 µM)?
The inhibition was 4.13%.

What about the inhibition ([4]; at 0.5 µM) of the same molecule?
The inhibition was 6.88% (inactive).

And the inhibition [4, 16]?
The inhibition was -1.92%.

And the inhibition [4, 19]?
The inhibition was 9.07%.

And the inhibition [4, 20]?
The inhibition was 4.13%.

What about the inhibition ([5]; at 0.5 µM) of the same molecule?
Its inhibition is 7.15% (inactive).

And the inhibition ([5]; measured here: with BGB IC20, at 0.5 µM)?
The inhibition was 27.1%.

What about the inhibition ([5]; measured here: with BGB IC20, at 5 µM) of the same molecule?
Its inhibition is 13.2%.

What about the inhibition ([5]; measured here: with cisplatin IC20, at 0.5 µM) of the same molecule?
The inhibition was -5.05%.

What about the inhibition ([5]; measured here: with cisplatin IC20, at 5 µM) of the same molecule?
Its inhibition is 1.73%.

What about the inhibition ([5]; single agent, at 5 µM) of the same molecule?
Its inhibition is 10.9%.

What about the inhibition ([6]; at 0.5 µM) of the same molecule?
Its inhibition is 6.85% (inactive).

And the inhibition ([6]; measured here: combination with BGB at IC20, at 0.5 µM)?
The inhibition was -16.6%.

What about the inhibition ([6]; measured here: combination with cisplatin at IC20, at 0.5 µM) of the same molecule?
The inhibition was 29.2%.

And the inhibition ([7]; at 0.5 µM)?
Its inhibition is 10.7% (inactive).

What about the inhibition ([7]; measured here: combo with BGB at IC20, at 0.5 µM) of the same molecule?
The inhibition was 9.76%.

What about the inhibition ([7]; measured here: combo with cisplatin at IC20, at 0.5 µM) of the same molecule?
Its inhibition is 8%.

What about the inhibition ([8]; at 0.5 µM) of the same molecule?
The inhibition was 7.19% (inactive).

What about the inhibition ([8]; measured here: inhibition with BGB combination, at 0.05 µM) of the same molecule?
The inhibition was 12.5%.

And the inhibition ([8]; measured here: inhibition with cisplatin combination, at 0.05 µM)?
The inhibition was -3.67%.

And the inhibition ([9]; at 0.5 µM)?
Its inhibition is 0.97% (inactive).

And the inhibition [9, 19]?
Its inhibition is 8.52%.

And the inhibition [9, 20]?
Its inhibition is 26.6%.

And the inhibition ([10]; at 0.5 µM)?
Its inhibition is 2% (inactive).

What about the inhibition ([10]; measured here: BGB combination, at 0.5 µM) of the same molecule?
The inhibition was -1.94%.

What about the inhibition ([10]; measured here: BGB combination, at 5 µM) of the same molecule?
The inhibition was 2.66%.

And the inhibition ([10]; measured here: cisplatin combination, at 0.5 µM)?
The inhibition was -0.048%.

And the inhibition ([10]; measured here: cisplatin combination, at 5 µM)?
Its inhibition is 5.35%.

And the inhibition ([11]; BGB combination, concentration series, at 5 µM)?
Its inhibition is 5.28%.

What about the inhibition ([11]; at 0.5 µM) of the same molecule?
Its inhibition is 7.57% (inactive).

And the inhibition ([11]; cisplatin combination, concentration series, at 5 µM)?
The inhibition was 6.92%.

And the inhibition [12]?
The inhibition was 2.58% (inactive).

What about the inhibition ([12]; measured here: combo with BGB IC20) of the same molecule?
Its inhibition is -0.198%.

And the inhibition ([12]; measured here: combo with cisplatin IC20)?
The inhibition was 3.8%.

What about the inhibition ([13]; at 0.5 µM) of the same molecule?
Its inhibition is 6.5% (inactive).

What about the inhibition ([13]; cisplatin combination, at 0.5 µM) of the same molecule?
The inhibition was 4.31%.

And the inhibition ([13]; cisplatin combination, at 5 µM)?
The inhibition was -28.2%.

And the inhibition ([13]; measured here: BGB IC40 combination 0.05 uM, at 0.05 µM)?
Its inhibition is 23.2%.

What about the inhibition ([13]; single agent, at 5 µM) of the same molecule?
Its inhibition is 18.9%.

And the inhibition ([14]; at 0.5 µM)?
Its inhibition is -1.71% (inactive).

What about the inhibition ([14]; cisplatin combo, at 5 µM) of the same molecule?
Its inhibition is -2.93%.

And the inhibition ([14]; measured here: BGB IC40 combination, at 0.05 µM)?
The inhibition was 18.6%.

And the inhibition [14, 19]?
Its inhibition is -28.7%.

What about the inhibition ([14]; single agent, at 5 µM) of the same molecule?
Its inhibition is 2.51%.

And the inhibition ([15]; at 0.5 µM)?
Its inhibition is 12.4% (inactive).

And the inhibition [15, 17]?
The inhibition was 17.1%.

What about the inhibition [15, 18] of the same molecule?
The inhibition was 8.61%.

And the inhibition ([15]; single agent, at 0.05 µM)?
Its inhibition is -33%.

What about the inhibition ([15]; single agent, at 5 µM) of the same molecule?
Its inhibition is -18%.
